High-throughput results as filed in PubChem.
In the library only some 1.6% were active in any assay of this set; here they are far more common.
FUS suppressor – suppressors of FUS proteinopathy in yeast. S. cerevisiae FUS-expressing, growth rescue, OD600, 24 h. Potency, µM (highest dose often 76.6 µM), hits mostly activators. 390,000 tested, 0.24% active. AID 1347120; further: nearly all actives have a fitted effect of over 55% in size
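Quantitative HTS measuring growth restoration of FUS-toxic yeast. Galactose-induced cells (OD 0.005) were exposed 24hr at 30C to compounds at several concentrations, then absorbance at 600 nm was recorded.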
gsp antagonist – antagonizes gsp, the McCune-Albright syndrome mutation; gsp-mutant cells, cAMP HTRF, 30 min; 340,000 tested, 0.4% active; Potency, µM (doses to about 76.9 µM), most hits filed as inhibitors; calls by dose curve; cell line not stated here;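 further: intracellular cAMP measured with PDE inhibitor Ro 20-1724 present during compound exposure; nearly all actives have a fitted effect of over 65% in size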
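G418-selected cells were plated in DMEM/10% FBS for 16-24 h at 37C, then treated with compounds plus the PDE inhibitor […] (300 uM solution added) for 30 min at 37C. Intracellular cAMP was measured by HTRF after 30 min lysis at room temperature.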
Mito fusion yeast – blocks mitochondrial division or promotes mitochondrial fusion | S. cerevisiae fusion-defective mutant growth rescue, CellTiterGlo 48 h | Potency, µM (series often up to 46.1 µM), hits mostly activators | 320,000 tested, 0.23% active | AID 485298; further: nearly all actives have a fitted effect of over 45% in size
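Temperature-sensitive fusion-defective S. cerevisiae (e.g. fzo1-1, mgm1-5) were grown with compound in YPEG medium (3% ethanol, 3% glycerol) for 48 hours at 37C. Growth rescue was measured as viability by CellTiterGlo luminescence after 10 minutes at ambient.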
gsp ag – activates gsp, the McCune-Albright syndrome mutation; gsp mutant cells, cAMP HTRF, 30 min; Potency, µM (highest dose often 76.9 µM), usual class: activators; 340,000 tested, 0.13% active; AID 624287; active means well fitted activation curve with a large enough effect; inconclusive means small, poorly fitted or top-dose-only effect, or another doubt; inactive means no such curve, though single readings can be large or run the other way; cell line not stated here;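 further: phosphodiesterase inhibitor Ro 20-1724 added with compounds to block cAMP breakdown; nearly all actives have a fitted effect of over 60% in size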
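Cells stably selected in G418 were plated at 2000/well, grown 16-24 hr, then given compounds in DMSO with the PDE inhibitor […] (300 uM solution added) for 30 min at 37C; cAMP was read by HTRF.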
ALOX12 inh – blocks human arachidonate 12S-lipoxygenase; purified 12hLO, xylenol orange hydroperoxide absorbance; P18054; AID 1671190; 580,000 tested, 1.1% active; Potency, µM (top dose mostly 108 µM), actives largely listed as inhibitors
Target sequence (P18054 whole entry, looked up): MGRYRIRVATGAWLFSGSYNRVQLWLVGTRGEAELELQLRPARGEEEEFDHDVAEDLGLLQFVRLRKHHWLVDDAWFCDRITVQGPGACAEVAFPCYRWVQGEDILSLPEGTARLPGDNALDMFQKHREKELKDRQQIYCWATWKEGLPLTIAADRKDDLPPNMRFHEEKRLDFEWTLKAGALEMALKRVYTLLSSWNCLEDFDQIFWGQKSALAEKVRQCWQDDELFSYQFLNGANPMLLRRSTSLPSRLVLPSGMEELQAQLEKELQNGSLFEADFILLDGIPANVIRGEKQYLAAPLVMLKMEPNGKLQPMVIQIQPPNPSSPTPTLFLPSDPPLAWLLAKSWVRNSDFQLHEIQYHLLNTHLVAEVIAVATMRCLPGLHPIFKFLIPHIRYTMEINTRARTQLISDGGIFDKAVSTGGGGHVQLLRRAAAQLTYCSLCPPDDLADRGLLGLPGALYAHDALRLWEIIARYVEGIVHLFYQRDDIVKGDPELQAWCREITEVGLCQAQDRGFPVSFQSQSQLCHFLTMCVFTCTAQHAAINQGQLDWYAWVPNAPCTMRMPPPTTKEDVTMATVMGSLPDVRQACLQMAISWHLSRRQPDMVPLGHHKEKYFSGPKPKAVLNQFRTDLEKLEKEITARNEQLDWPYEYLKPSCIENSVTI
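Hydroperoxide product was detected by ferrous iron/xylenol orange as the 573 to 405 nm absorbance ratio. Arachidonic acid at 40 uM (final) was turned over for 30 min at room temperature by 150 nM human 12hLO, pH 7.0 Hepes buffer, after 15 min compound preincubation.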
Numbers stand for hits; . = inactive; ? = inconclusive; / = no result given; ! = not confirmed by another sample; [ ] = another dose, or the depositor's remark. Unless noted, the call rests on the fitted dose curve; in most records, active means well fitted curve in the direction sought with a large enough effect; inconclusive means small, poorly fitted or top-dose-only effect, or another doubt; inactive means no such curve, though single readings can be large; an effect the other way counts as inactive or inconclusive.

SMILES	FUS suppressor	gsp antagonist	Mito fusion yeast	gsp ag	ALOX12 inh
CCN(CC)S(=O)(=O)c1ccc(=O)n(Cc2noc(C)n2)c1	/	/	/	/	.
CCOC(=O)C(C)Oc1ccc2c(=O)c(-c3ccc4c(c3)OCCO4)c(C)oc2c1 (stereo not given)	/	/	/	/	.
C=CCn1c(N)c(C(=O)NCc2ccccc2)c2nc3ccccc3nc21	/	/	/	/	.
CC1CCN(S(=O)(=O)c2cn(CC(=O)Nc3cccc(-c4ccno4)c3)cn2)CC1	/	/	/	/	.
COc1ccc2nc(NC(=O)c3ccccc3C(=O)O)sc2c1	.	.	.	.	.
C/C(=C(/C#N)c1nc2ccccc2[nH]1)c1ccc(C)cc1	/	/	/	/	.
CC1=C(O)C(=O)OC1C (stereo not given)	/	/	/	/	.
C/C(=C\C(=O)c1ccc(F)cc1)NCc1ccc2c(c1)OCO2	.	?	.	.	40µM
O=C(NCc1cc(F)cc(F)c1)C1(c2ccc(Cl)cc2)CCOCC1	/	/	/	/	.[6.33 µM]
O=C(N/N=C/c1ccc(Br)s1)C(c1ccccc1)c1ccccc1	/	/	/	/	.
Cc1ccc(C(=O)NC(=S)Nc2cccc(NC(=O)c3ccccc3)c2)cc1[N+](=O)[O-]	.	.	.	.	25µM
Cc1ccc(/C=C2\CC(C)CC3=C2NC(=S)NC3c2ccc(C)cc2)cc1 (stereo not given)	?	.	.	.[15.4 µM]	?
CN(C)c1ccc(/C=C/c2ccc3c4ccccc4ccc3[n+]2-c2ccccc2)cc1	.	39.8µM	.	.[15.4 µM]	?
CC(C)NC(=O)c1cc(-c2ccc(S(C)(=O)=O)cc2)c2cnn(C)c2n1	/	/	/	/	.[6.33 µM]
CCc1ccccc1NC(=O)CN(C)C(=O)c1nn(-c2ccccc2)c2c1CCC2	/	/	/	/	.
c1cncc(-c2nc(NCc3ccncc3)c3ccccc3n2)c1	/	/	/	/	.
Cc1c(C(=O)NN2CCCCC2)nn(-c2ccc(Cl)cc2Cl)c1-c1ccc(Cl)cc1	?	/	/	/	24µM!
CC(=O)Nc1cc(-c2ccccc2N(C)C)cn2c(-c3cccc(C(F)(F)F)c3)cnc12	31.6µM	/	/	/	8.91µM
COCCSc1ccccc1C(=O)Nc1ccccc1C(C)C	.	.	.	?	?
COc1ccc(CN(C)C(=O)C2CCN(C(=O)c3ccc(OC)c4ccccc34)CC2)cc1	/	/	/	/	.
NC(=O)c1c(NC(=O)c2ccc(F)cc2)sc2c1CCC2	.	.	.	.	18µM
CC(C)OC(=O)C(CC(=O)O)N1CCOCC1 (stereo not given)	.	.	.	.	5.62µM
O=C(O)C1=C[C@@H](c2ccc(Br)cc2)C[C@@H](OCCCCO)O1	.	.	/	/	?
COCCOC(=O)c1c(C)oc2ccc(OCc3ccccc3)cc12	.	?	11µM	.[15.4 µM]	.
CCCCOC(=O)c1nc2ccccc2nc1Nc1cccc(OC)c1	/	/	/	/	6.31µM
SMILES	FUS suppressor	gsp antagonist	Mito fusion yeast	gsp ag	ALOX12 inh
COc1cccc(CC2(CO)CCCN(C/C=C/c3ccccc3OC)C2)c1 (stereo not given)	.	.	.	.	.
O=C(CSc1nnc(-c2cccnc2)n1C1CC1)c1cc2cc(Cl)ccc2o1	/	/	/	/	25µM
COc1ncccc1CNC(=O)c1ccc2c(c1)NC(=O)CS2	/	/	/	/	.
Cc1cc(C(=O)OC(C)C(=O)Nc2ccc(F)cc2Cl)c(C)o1 (stereo not given)	/	/	/	/	.
O=S(=O)(Nc1nc2ccccc2nc1Nc1cccc(S(=O)(=O)N2CCCCC2)c1)c1ccccc1	.	35µM	.	.	.
CN1CCN(c2ccnc(-c3ccoc3)n2)CC1	/	/	/	/	22.4µM
CCN1CCN(Cc2cc(=O)oc3cc(-c4ccccc4)c(O)cc23)CC1	/	/	/	/	32µM
Fc1ccc(-c2cc3c(cn2)CN(Cc2ccncc2)CCN3)cc1Cl	/	/	/	/	.
Cc1cccc(N=C2NC(=O)/C(=C/C=C/c3ccco3)S2)c1C	.	.	?	.	10µM
CC(C)(C)c1cc(C=O)c(O)c(C(C)(C)C)c1	/	/	/	/	.
CCCc1cc2c(=O)c(-c3ccc4c(c3)OCCCO4)coc2cc1OS(C)(=O)=O	/	/	/	/	.
S=C(NC(=NCc1ccccc1)c1ccccc1)Nc1ccccc1	/	/	/	/	14µM
CCc1ccc(-c2nc(SCC(=O)N3CCCC3c3ccc4c(c3)OCCCO4)n[nH]2)cc1 (stereo not given)	/	/	/	/	.
O=C(Nc1ccc(NCc2ccccc2)c(Cl)c1)c1cc[n+]([O-])cc1	/	/	/	/	.
Oc1ccc2ccccc2c1SSc1c(O)ccc2ccccc12	/	/	.	/	1.7µM
CCC1(c2ccccc2)NC(=S)N(c2cccc(C)c2C)N1 (stereo not given)	.	.	.	.[15.4 µM]	25.1µM
CCN1CCCC1CN(Cc1cc2cc(C)cc(C)c2[nH]c1=O)C(=O)Nc1ccccc1OC (stereo not given)	31.6µM	.	.	.	.
Cc1cc(C)n(CC2(Cn3cc(C4CCCNC4)nn3)CC2)n1 (stereo not given)	/	/	/	/	14µM
CCc1c(C(=O)Nc2scc(-c3cc(C)ccc3C)c2C#N)csc1C	/	/	/	/	.
COc1ccccc1/C=C/CN1CCCC(CO)(Cc2cccc(Cl)c2)C1 (stereo not given)	.	.	.	.[15.4 µM]	40µM
COc1ccc(CNC(=O)C(C)c2ccc3cc(OC)ccc3c2)cc1 (stereo not given)	/	/	/	/	.
CC(=O)c1ccc(N2CCN(C(=O)c3n[nH]c4ccccc34)CC2)cc1	.	11µM	.	.[15.4 µM]	.
CCc1ccc(CN(C)C(=O)c2cc(COc3cccc4cnccc34)on2)cc1	?	35.5µM	.	.	.
COCc1cc(=O)n2[nH]c(C)c(-c3ccc(Cl)cc3)c2n1	.	/	/	.	.
Cc1ccc(O)c(C(=O)C/C(=N/O)C(F)(F)C(F)F)c1	/	/	/	/	.
SMILES	FUS suppressor	gsp antagonist	Mito fusion yeast	gsp ag	ALOX12 inh
COc1ccccc1NCC(=O)c1ccc(C)c(C)c1	.	.	.	.	16µM
Cc1ccc(C(=O)C2=C(O)C(=O)N(Cc3ccco3)C2c2cccc(Br)c2)o1 (stereo not given)	?	.	.	.[15.4 µM]	?
CC(=O)Nc1ccc(S(=O)(=O)Nc2cccn(Cc3ccc(C)cc3)c2=O)cc1	.	.	.	.	.
CCCCCCCCN1C(=O)[C@H](CC(=O)N2CCSCC2)C[C@@]2(C(=O)OCC)CCCC=C12	?	/	/	/	.
c1ccc(-c2ccccc2OCCCN2CCOCC2)cc1	.	.	20µM	.	.
Cc1ccc(/C=C/C(=O)N2CCN(S(=O)(=O)c3c(C)c(C)cc(C)c3C)CC2)o1	?	.	.	.	?
CCOc1ccc(-c2nc(CSCC(=O)N3CCc4ccccc43)c(C)o2)cc1	/	/	/	/	.
Nc1nc(COC(=O)c2ccc(Cl)cc2)nc2ccccc12	/	/	/	/	.
CCN1C(=O)[C@H]2[C@@H](c3ccc(SC4CCCCC4)c(OC)c3)N3CCCC[C@@]3(C(=O)OC)[C@H]2C1=O	?	.	.	.	.
CCc1ccc(Nc2n[n+](-c3ccccc3)c(-c3ccc(OCc4ccccc4)cc3)s2)cc1	?	.	.	.	22µM
